# AmpC detergent – qHTS Inhibitors of AmpC Beta-Lactamase (assay with detergent) | AID 485294, 2010 | 370,000 compounds, 0.041% hits | P00811 | AmpC hydrolysis of nitrocefin, absorbance 480 nm, 0.01% Triton | Potency, µM (doses to about 114 µM), inactives show at the top dose activity change, negative = inhibition, hits mostly inhibitors;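 further: 0% = no-compound wells and -100% = no-enzyme wells; nearly all actives have a fitted effect of over 25% in size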
# Target sequence (P00811 whole entry, looked up): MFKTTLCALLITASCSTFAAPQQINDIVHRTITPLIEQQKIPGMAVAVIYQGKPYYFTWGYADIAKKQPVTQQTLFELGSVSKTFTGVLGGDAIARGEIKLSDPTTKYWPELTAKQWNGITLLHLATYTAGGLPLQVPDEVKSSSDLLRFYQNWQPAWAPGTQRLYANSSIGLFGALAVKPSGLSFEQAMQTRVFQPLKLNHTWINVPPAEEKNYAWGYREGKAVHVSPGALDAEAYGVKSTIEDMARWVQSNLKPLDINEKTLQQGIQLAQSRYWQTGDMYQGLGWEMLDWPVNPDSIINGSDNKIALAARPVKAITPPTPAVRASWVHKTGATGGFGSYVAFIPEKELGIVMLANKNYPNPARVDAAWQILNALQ
#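 AmpC (5.3 nM in the dispensed reagent) in 20 mM phosphate pH 7.0 with 0.01% (detergent screen) or 0.0001% Triton X-100 was preincubated with compounds for 15 min at room temperature. Nitrocefin was then added from an 800 uM solution, and hydrolysis was followed at 480 nm.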
# Pf growth 96h – Primary qHTS for delayed death inhibitors of the malarial parasite plastid, 96 hour incubation | P. falciparum luciferase reporter growth, 96 h | Potency, µM (doses to about 28.7 µM), inactives show top-dose activity change, negative = inhibition, hits mostly inhibitors | 320,000 compounds, 6.9% hits | AID 504834, 2011
#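 Delayed-death screen, second-generation endpoint: infected erythrocytes, 2% hematocrit, 0.05% parasitemia final; 96 hours at 37 C, 5% CO2; luciferase detection reagent; luminescence decrease equals reduced growth.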
# Pf growth 48h – Primary qHTS for delayed death inhibitors of the malarial parasite plastid, 48 hour incubation | Potency, µM (titrated, usually from 28.7 µM), for inactives: at the top dose activity change, negative = inhibition, hits mostly inhibitors | P. falciparum luciferase growth in erythrocytes, 48 h | 310,000 compounds, 5.9% hits | AID 504832, 2011
#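 A one-generation exposure of luciferase-tagged malaria parasites in RPMI 1640/Albumax erythrocyte culture, 37 C and 5% CO2. Inhibition is inferred from decreased luminescence after adding detection reagent.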
# AmpC no deterg – qHTS Inhibitors of AmpC Beta-Lactamase (assay without detergent) | AID 485341, 2010 | AmpC nitrocefin hydrolysis, absorbance 480 nm, 0.0001% Triton | 330,000 compounds, 0.52% hits | P00811 | Potency, µM (highest dose often 57.1 µM), without a hit: at the top dose activity change, negative = inhibition, most hits filed as inhibitors;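 further: plate controls were no compound for no effect and no enzyme for full effect; nearly all actives have a fitted effect of over 20% in size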
#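 20 mM phosphate pH 7.0 + 0.01% (detergent screen) or 0.0001% Triton X-100; 5.3 nM AmpC reagent; cpd preinc 15 min RT; nitrocefin (800 uM stock) to start; A480 q20 s × 4 min; Activity was normalised to no-enzyme and no-compound control wells.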
# HCV inh – qHTS Assay for Inhibitors of Hepatitis C Virus (HCV) | Huh7.5.1 HCVcc-Cre infection, luciferase reporter, 44 h | Potency, µM (highest dose often 41.8 µM), for the others: at the top dose activity change, negative = inhibition, hits mostly inhibitors | 340,000 compounds, 3.4% hits | AID 651820, 2012
#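 1,000 cells/well; 4 h culture; + compound; + HCVcc-Cre (~0.5 moi); 44 h; luciferase substrate, RT 15 min; read 15 sec.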
# AMA1 RON2 block – qHTS for Inhibitors of AMA1-RON; Towards Development of Antimalarial Drug Lead: Primary Screen; Plasmodium falciparum AMA1 (3D7) - RON2 peptide interaction; AlphaScreen AMA1-biotinylated RON2 peptide binding; Potency, µM (series often up to 58.2 µM), without a hit: at the highest dose activity change, negative = inhibition, actives largely listed as inhibitors; 360,000 compounds, 0.2% hits;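 further: 0% = vehicle wells and -100% = peptide control; nearly all actives have a fitted effect of over 45% in size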
#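 AMA1 (3D7) with his tag at 25 nM final met compounds first, then biotinylated RON2 peptide at 25 nM; detection used donor plus acceptor beads, 10 µg/mL apiece, read by AlphaScreen after 30 min at room temperature.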
# Numbers without * were called inactive; ? = inconclusive; . = no result given; [ ] = dose if it differs, or a comment. Hits are enriched below; roughly 11% of the tested compounds scored in any of these assays. The call rests on the fitted dose curve; in most records, active means well fitted curve in the direction sought with a large enough effect; inconclusive means small, poorly fitted or top-dose-only effect, or another doubt; inactive means no such curve, though single readings can be large; an effect the other way counts as inactive or inconclusive. Unless noted, on the % scale 0 is the no-effect control and ±100 the full control effect; potency means the concentration at half of the fitted maximal effect.
SMILES,AmpC detergent,Pf growth 96h,Pf growth 48h,AmpC no deterg,HCV inh,AMA1 RON2 block
COc1ccc(CN(C)CC2CCCN(CCc3ccc(F)cc3)C2)cc1OC (centres undefined),-1%,4.7µM*,?,5%,?,1%
O=C(Nc1ccccc1Cl)c1ccc2ccccc2c1,-13%,?,24%,-4%,1%,18%
COc1cccc(NC(=O)CN(C)C(=O)c2ccc(-c3cccc(C(F)(F)F)c3)o2)c1,?,0.26µM*,0.33µM*,88%,?,-15%
CCC(=O)N1CCc2cc(S(=O)(=O)CCC(=O)N3CCN(c4cccc(C)c4C)CC3)ccc21,3%,.,.,.,.,.
CN1C(=O)C(O)(CC(=O)c2cccnc2)c2ccccc21 (centres undefined),-18%,?,-8%,-18%,11%,1%
CC[C@@]12C(=O)N(c3cccc(Cl)c3)C(=O)N1[C@H](c1ccc(Br)cc1)[C@@H]1C(=O)N(C(C)(C)C)C(=O)[C@@H]12,?,?,9.3µM*,71%,-13%,4%
CCOc1ccc(NC(=S)NNc2ccnc3cc(Cl)ccc23)cc1,4%,2.1µM*,?,-12%,3.2µM*,4%
Cc1cc(C)cc(Nc2cc(-c3ccccc3)nc(C)n2)c1,-1%,.,.,.,.,.
Cc1nnc(Cl)c2nn(-c3ccccc3)c(C)c12,-1%,0.59µM*,0.33µM*,3%,-5%,-4%
Cc1cccc(NC(=O)CSCC(=O)Nc2ccc(S(=O)(=O)N3CCCC3)cc2)c1,-18%,-17%,-19%,?,-5%,-15%
COc1ccccc1OCCNS(=O)(=O)c1ccc2oc3ccccc3c2c1,-6%,10µM*,-18%,-33%,0%,-12%
C/C(=N\NC(=O)c1ccc([N+](=O)[O-])cc1)c1c(O)cc(C)oc1=O,4%,7%,-14%,-27%,-13%,5%
Cc1ccc2oc(C(Cl)(Cl)Cl)cc(=O)c2c1,?,1.9µM*,3.3µM*,-19%,?,-2%
O=c1oc(-c2ccc(Br)cc2)nc2ccccc12,-10%,5.9µM*,3%,-8%,14%,3%
O=C(O)c1c(-c2ccccc2)cnc2ccccc12,.,.,.,.,.,16%
CCc1ccccc1NC(=O)c1cc(-c2cccc(O)c2)on1,7%,-10%,.,-36%,-11%,10%
COc1ccc(-c2cc3ccccc3oc2=O)cc1NC(=O)c1ccc(Br)o1,0%,-2%,17%,-20%,16%,-16%
CC(OC(=O)C1=Cc2ccccc2OC1)C(=O)NC1CCCC1 (centres undefined),2%,38%,14%,0.16µM*,-7%,-15%
COc1ccc(N/C(=C(/C(Cl)=C(Cl)Cl)[N+](=O)[O-])n2nnc3ccccc32)cc1OC,-15%,15µM*,.,-13%,.,.
Cc1ccccc1OCCn1cc(C(=S)N2CCCC2)c2ccccc21,.,.,.,.,11µM*,23%
COc1ccc(NC(=O)CN(c2ccc(OC)c(Cl)c2)S(=O)(=O)c2ccccc2)c(OC)c1,-16%,12µM*,?,2%,?,-9%
Cc1nc2c(c(=O)n1CCC1=CCCCC1)c1nc3ccccc3nc1n2/N=C/c1ccccc1,5%,-6%,.,11%,-10%,-6%
CC(OC(=O)c1ccc(-c2ccc(O)cc2)cc1)C(=O)NC1CCCCC1C (centres undefined),-11%,?,-20%,-26%,13µM*,-2%

# Screens: PubChem BioAssay, National Center for Advancing Translational Sciences (NCATS)
